In PubChem BioAssay (EPA / NIEHS):
Calls of active or inactive are those of the source. The calls were made as follows: active = hit-call score of the fitted dose curve at least 0.9, where 1 is the maximum; inactive = score below 0.9.

These molecules were tested on Tissue Factor, F3 (gene 2152) (assay: BSK_CASM3C_TissueFactor: BioMAP Diversity Plus: CASM3C Assay for Tissue Factor Biomarker Activity (AID 2283052;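 also: cell surface tissue factor protein level read by ELISA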)). Details: primary human coronary artery smooth muscle cells; actives raise or lower the signal.

outcome, inactive:
Nc1nc2ncc(CNc3ccc(C(=O)N[C@@H](CCC(=O)O)C(=O)O)cc3)nc2c(=O)[nH]1
COCCOCCOCCOC
COCCOc1cc2cc(C(=O)NC3CCN(C(C)C)CC3)n(CC(=O)Nc3ccc(Cl)cn3)c2cn1
CC(C)CCCCCCCOC(=O)CCCCC(=O)OCCCCCCCC(C)C
O=C(CCCCCCCCc1cccnc1)N1CCC(C=C(c2ccccc2)c2ccccc2)CC1
CCc1cc(SCc2sc(-c3ccc(C(F)(F)F)cc3)nc2CN2CCN(c3ccc(OC)cc3)CC2)ccc1OCC(=O)O
Cn1c(=O)c2c(ncn2C)n(C)c1=O
Cn1c(=O)cc(Oc2ccc(F)cc2F)c2cnc(NCC(C)(C)O)nc21
CC(C)CCO
O=c1n(CC2CO2)c(=O)n(CC2CO2)c(=O)n1CC1CO1 (centres undefined)
CCNc1ccccc1
CCOCCOCCOCCO
Cc1[nH]cnc1C[C@H]1CCc2c(C)c3ccccc3n2C1=O
COC(=O)c1ccccc1O
CC(C)=CCC/C(C)=C/CO
CC(C)CCCCCCOC(=O)c1ccc(C(=O)OCCCCCCC(C)C)c(C(=O)OCCCCCCC(C)C)c1
COc1ccc(/C=C/S(=O)(=O)NC(=O)c2ccc(C)cc2Cl)cc1
CCN(C(=O)c1cc(C)cc(OC[C@H](C)Nc2ccncc2)c1)C(C)C
CCCN(C1CCN(C(=O)C2CCNCC2)CC1)[C@@H]1CCc2ccc(OC)cc2C1
Cc1c(-c2cccnc2)c2ccccc2n1CCCCC(=O)O
CC[C@H]1OC(=O)[C@H](C)[C@@H](O[C@H]2C[C@@](C)(OC)[C@@H](O)[C@H](C)O2)[C@H](C)[C@@H](O[C@@H]2O[C@H](C)C[C@H](N(C)C)[C@H]2O)[C@](C)(O)C[C@@H](C)C(=O)[C@H](C)[C@@H](O)[C@]1(C)O
CN(C)c1ccc(N=NS(=O)(=O)O)cc1
O=c1[nH]c2ccc(S(=O)CCN3CCC(Cc4ccc(F)cc4)CC3)cc2o1 (centres undefined)
Cn1cnc([N+](=O)[O-])c1Sc1ncnc2nc[nH]c12
CCOC(=O)CC(CC(=O)OCC)(OC(C)=O)C(=O)OCC
O=C(OC[C@H]1O[C@@H](OC(=O)c2cc(O)c(O)c(OC(=O)c3cc(O)c(O)c(O)c3)c2)[C@H](OC(=O)c2cc(O)c(O)c(OC(=O)c3cc(O)c(O)c(O)c3)c2)[C@@H](OC(=O)c2cc(O)c(O)c(OC(=O)c3cc(O)c(O)c(O)c3)c2)[C@@H]1OC(=O)c1cc(O)c(O)c(OC(=O)c2cc(O)c(O)c(O)c2)c1)c1cc(O)c(O)c(OC(=O)c2cc(O)c(O)c(O)c2)c1
CC(C)=CCCC(C)=CC=O
CCOc1cccc(-n2cc(C(=O)N3CCN(c4cc(C(=O)O)c5ccccc5c4)CC3)nc2-c2ccc(C)cc2)c1

AC50, active:
COc1ccc2sc(C(=O)Nc3nnn[nH]3)c(OC(C)C)c2c1 7.08 µM
